Reference: the supplement of paper PMC5662767
Counter-ions that a name gives are not always drawn.

The compounds below were run on Drosophila S2 cl14 SmoIP sensor cells (assay: normalized SmoIP GFP fluorescence (untreated unstimulated = 0%, untreated Hh-stimulated = 100%); higher = more Smo activation sensor fluorescence). Settings: stimulation: Hh conditioned medium (+Hh); compound concentration: 2 uM; 24 h.
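Also: flow cytometry read-out as median GFP intensity of gated cells, compounds added 30 min before Hh-conditioned or mock medium, mock-treated cells serving as unstimulated baseline.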

Point of comparison: `Cc1cccc(C)c1OCC(=O)N[C@@H](Cc1ccccc1)[C@@H](O)C[C@H](Cc1ccccc1)NC(=O)[C@H](C(C)C)N1CCCNC1=O` [Lopinavir], “normalized SmoIP GFP fluorescence” value 117%. Against it:
- Cc1ccc(S(=O)(=O)OCC(=O)Nc2ccc(C(=O)O)c(O)c2)cc1 — lower, 112%
- CC1=C(C(=O)OC(C)C)C(c2cccc([N+](=O)[O-])c2)C(C(=O)OC2CN(C(c3ccccc3)c3ccccc3)C2)=C(N)N1 (stereo not drawn) [azelnidipine] — lower, 111%
- C[C@H](Cc1cc2c(c(C(N)=O)c1)N(CCCO)CC2)NCCOc1ccccc1OCC(F)(F)F [Silodosin(Rapaflo)] — lower, 83.5%
- CCC(=O)Nc1cccc(Oc2nc(Nc3ccc(N4CCN(C)CC4)cc3OC)ncc2Cl)c1 — lower, 73.7%
- Nc1cccc(-c2cc3c(Oc4cccc(O)c4)ncnc3[nH]2)c1 — lower, 96.5%
- CN1CCN(c2ccc3nc(-c4c(N)c5c(F)cccc5[nH]c4=O)[nH]c3c2)CC1 [dovitinib] — higher, 240%
- CN(C)CC(c1ccc(O)cc1)C1(O)CCCCC1 (stereo not drawn) [desvenlafaxine-succinate] — lower, 103%
- O=C(NOCC1CC1)c1ccc(F)c(F)c1Nc1ccc(I)cc1Cl — lower, 112%
- CC(C)(C)NC[C@H](O)COc1nsnc1N1CCOCC1 [timolol-maleate] — lower, 111%
- C[C@@H](Oc1cc(-n2cnc3ccc(CN4CCN(C)CC4)cc32)sc1C(N)=O)c1ccccc1C(F)(F)F — lower, 113%
- CC(C)C[C@H](NC(=O)[C@H]1O[C@@H]1C(=O)O)C(=O)NCCCCN=C(N)N — higher, 129%
- C[C@@H]1C[C@H]2[C@@H]3CCC4=CC(=O)C=C[C@]4(C)[C@@]3(F)[C@@H](O)C[C@]2(C)[C@@]1(O)C(=O)CO [Dexamethasone] — lower, 86.8%
- Cn1cc(CNCC2CCN(c3ncc(C(=O)NO)cn3)CC2)c2ccccc21 — higher, 268%
- CCCCCCCCc1ccc(CCC(N)(CO)CO)cc1 — lower, 107%
- Cn1c(=O)cc(N2CCC[C@@H](N)C2)n(Cc2cc(F)ccc2C#N)c1=O [trelagliptin] — lower, 104%
- O=C(O)C(Cc1ccccc1[N+](=O)[O-])=NNc1nc(-c2ccc(Cl)c(Cl)c2)cs1 (mixture of isomers) — higher, 127%
- C=C[C@@]1(C)CC(=O)[C@]2(O)[C@@]3(C)[C@@H](O)CCC(C)(C)[C@@H]3[C@H](O)[C@H](OC(C)=O)[C@@]2(C)O1 [forskolin] — higher, 137%
- COCC[n+]1c2c(n(Cc3cnccn3)c1C)C(=O)c1ccccc1C2=O — lower, 101%
- O=C(Nc1cccnc1)N1CCC(Cc2cccc(Oc3ccc(C(F)(F)F)cn3)c2)CC1 — lower, 116%
- Cn1cc(-c2ccc3nnc(Sc4ccc5ncccc5c4)n3n2)cn1 — lower, 96.1%
- Cc1ccc(Nc2nccc(N(C)c3ccc4c(C)n(C)nc4c3)n2)cc1S(N)(=O)=O [Pazopanib-Hydrochloride] — the same, 117%
- N[C@@H](CC(=O)N1CCn2c(nnc2C(F)(F)F)C1)Cc1cc(F)c(F)cc1F [Sitagliptin] — lower, 103%
- Cc1ccccc1C(OCCN(C)C)c1ccccc1 (stereo not drawn) [orphenadrine-citrate-norflex] — higher, 142%

Same assay, conditions: stimulation: mock conditioned medium (-Hh); compound concentration: 2 uM; 24 h

Point of comparison: `Cn1cc(CNCC2CCN(c3ncc(C(=O)NO)cn3)CC2)c2ccccc21`, “normalized SmoIP GFP fluorescence” value 60.6%. Against it:
- C[C@@H](c1ncncc1F)[C@](O)(Cn1cncn1)c1ccc(F)cc1F [Voriconazole] — lower, 1.57%
- CC(C)NCC(O)COc1cccc2ccccc12 (stereo not drawn) [propranolol-hcl] — lower, -1.63%
- COc1cc(NC(=O)c2ccccn2)ccc1Cl — lower, -1.74%
- Cc1ccc(C(=O)Nc2cccc(C(F)(F)F)c2)cc1Nc1nc(-c2cccnc2)nc2c1cnn2C — lower, -9.04%
- CN1CCC[C@@H]1Cc1c[nH]c2ccc(CCS(=O)(=O)c3ccccc3)cc12 [eletriptan-hydrobromide] — lower, -2.71%
- Cc1cc(CN2CCN(c3c(Br)cnc4nc(-c5ccc(N6CCN(C)CC6)cc5)[nH]c34)CC2)no1 — lower, 20.5%
- CC(=O)N[C@@H](CS)C(=O)O [Acetylcysteine] — lower, 1.57%
- O=C(NCCS(=O)(=O)c1ccc(C(F)(F)F)cn1)c1ccc(Cl)cc1 — lower, -14.9%
- CCOC(=O)c1ccc(NC2CCCCC2)c(N)c1 [ferrostatin-1-fer-1] — lower, -3.05%
- COc1cc(OC)c(NC(=O)Nc2cc(C)on2)cc1Cl — lower, -5.98%
- c1ccc2c(Oc3nc(Nc4ccc(N5CCOCC5)cc4)c4ncn(C5CCCCC5)c4n3)cccc2c1 [purmorphamine] — lower, -1.23%
- Cn1nnc2c(C(N)=O)ncn2c1=O [Methazolastone] — lower, 3.18%
- C[C@@]1(C(=O)Nc2ccc(F)nc2)CCCN1c1nc(Nc2cc(C3CC3)n[nH]2)c2cccn2n1 — higher, 60.9%
- Cc1cc2c(F)c(Oc3ncnn4cc(OC[C@@H](C)OC(=O)[C@H](C)N)c(C)c34)ccc2[nH]1 [Brivanib-alaninate] — lower, 9%
- CNC(=O)c1ccc2cc([C@@]3(O)CCn4cncc43)ccc2c1 — lower, -1.56%
- Cc1ccc(S(=O)(=O)OCC(=O)Nc2ccc(C(=O)O)c(O)c2)cc1 — lower, -9.58%
- CC1=C(C(=O)OC(C)C)C(c2cccc([N+](=O)[O-])c2)C(C(=O)OC2CN(C(c3ccccc3)c3ccccc3)C2)=C(N)N1 (stereo not drawn) [azelnidipine] — lower, -1.23%
- C[C@H](Cc1cc2c(c(C(N)=O)c1)N(CCCO)CC2)NCCOc1ccccc1OCC(F)(F)F [Silodosin(Rapaflo)] — lower, -7.81%
- CCC(=O)Nc1cccc(Oc2nc(Nc3ccc(N4CCN(C)CC4)cc3OC)ncc2Cl)c1 — lower, -6.51%
- Nc1cccc(-c2cc3c(Oc4cccc(O)c4)ncnc3[nH]2)c1 — lower, 0.812%
- CN1CCN(c2ccc3nc(-c4c(N)c5c(F)cccc5[nH]c4=O)[nH]c3c2)CC1 [dovitinib] — higher, 72.9%
- CN(C)CC(c1ccc(O)cc1)C1(O)CCCCC1 (stereo not drawn) [desvenlafaxine-succinate] — lower, -5.38%
- Cc1cccc(C)c1OCC(=O)N[C@@H](Cc1ccccc1)[C@@H](O)C[C@H](Cc1ccccc1)NC(=O)[C@H](C(C)C)N1CCCNC1=O [Lopinavir] — lower, 6.52%
- O=C(NOCC1CC1)c1ccc(F)c(F)c1Nc1ccc(I)cc1Cl — lower, 10.7%
- CC(C)(C)NC[C@H](O)COc1nsnc1N1CCOCC1 [timolol-maleate] — lower, -1.51%
- C[C@@H](Oc1cc(-n2cnc3ccc(CN4CCN(C)CC4)cc32)sc1C(N)=O)c1ccccc1C(F)(F)F — lower, 17.7%
- CC(C)C[C@H](NC(=O)[C@H]1O[C@@H]1C(=O)O)C(=O)NCCCCN=C(N)N — lower, -3.72%
- C[C@@H]1C[C@H]2[C@@H]3CCC4=CC(=O)C=C[C@]4(C)[C@@]3(F)[C@@H](O)C[C@]2(C)[C@@]1(O)C(=O)CO [Dexamethasone] — lower, 5.66%
- CCCCCCCCc1ccc(CCC(N)(CO)CO)cc1 — lower, -0.0369%
- Cn1c(=O)cc(N2CCC[C@@H](N)C2)n(Cc2cc(F)ccc2C#N)c1=O [trelagliptin] — lower, 3.18%
- O=C(O)C(Cc1ccccc1[N+](=O)[O-])=NNc1nc(-c2ccc(Cl)c(Cl)c2)cs1 (mixture of isomers) — lower, 46.7%
- C=C[C@@]1(C)CC(=O)[C@]2(O)[C@@]3(C)[C@@H](O)CCC(C)(C)[C@@H]3[C@H](O)[C@H](OC(C)=O)[C@@]2(C)O1 [forskolin] — lower, -10%
- COCC[n+]1c2c(n(Cc3cnccn3)c1C)C(=O)c1ccccc1C2=O — lower, -12.7%
- O=C(Nc1cccnc1)N1CCC(Cc2cccc(Oc3ccc(C(F)(F)F)cn3)c2)CC1 — lower, -0.297%
- Cn1cc(-c2ccc3nnc(Sc4ccc5ncccc5c4)n3n2)cn1 — lower, -1.88%
- Cc1ccc(Nc2nccc(N(C)c3ccc4c(C)n(C)nc4c3)n2)cc1S(N)(=O)=O [Pazopanib-Hydrochloride] — lower, -4.53%
- N[C@@H](CC(=O)N1CCn2c(nnc2C(F)(F)F)C1)Cc1cc(F)c(F)cc1F [Sitagliptin] — lower, -1.74%
- Cc1ccccc1C(OCCN(C)C)c1ccccc1 (stereo not drawn) [orphenadrine-citrate-norflex] — lower, -11.7%
